# Measurements as given in PubChem BioAssay (NCI).
# This is part of a sample that, as a whole, favours compounds with a hit. Of some 79,000 tested, about 15% had one in any assay. Unmarked numbers belong to inactive results. The source made the active and inactive calls. Cut-off read from the data, not from the text of the source: active = growth inhibition above about 70%; inactive = the rest.
# Experiment: NCI Yeast Anticancer Drug Screen. Data for the cln2 rad14 strain (AID 165);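 note: 0% = growth equal to vehicle treated cultures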
# Conditions: S. cerevisiae cln2 rad14 strain, at 50.0 µM, active compounds read high
# Method in brief: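 Test compounds were added to cln2 rad14 yeast cultures; inhibition of growth was then determined by comparison with vehicle treatment.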
row,SMILES,growth inhibition
1,CCOP(=O)(OCC)/C(C#N)=C/c1ccc(Oc2ccccc2)cc1,90.6% (active)
2,CC(=O)Nc1ccc(S(=O)(=O)/N=C2\C=CC(=O)c3ccccc32)cc1,-43.4%
3,CCCC#CCCOC(=O)c1cc([N+](=O)[O-])cc([N+](=O)[O-])c1,98.9% (active)
4,COc1cccc2c1OC(c1ccc(Cl)cc1)C([N+](=O)[O-])=C2 (stereo not given),81.8% (active)
5,c1ccc(-n2c3ccccc3c3ccccc32)cc1,37.9%
6,CCOC(=O)C(NC(C)=O)[CH](c1ccccc1)[Sn]([c]1ccccc1)([c]1ccccc1)[c]1ccccc1 (stereo not given),94% (active)
7,C/C(CCn1[nH]c(=O)ccc1=O)=N\Nc1ccc([N+](=O)[O-])cc1[N+](=O)[O-],24.4%
8,N#CC(O)C(Br)(Br)Br (stereo not given),21.9%
9,COc1ccc(N)c([N+](=O)[O-])c1,39%
10,CC(C)O[C@H]1N(C2CC(N=[N+]=[N-])C(CO)O2)C(=O)NC(=O)[C@]1(C)Br (stereo not given in full),89% (active)
11,COc1ccc(C(=O)C2C(=O)C(=O)OC2C2OC(=O)C(=O)C2C(=O)c2ccc(OC)cc2)cc1 (stereo not given),-15.3%
12,O=[N+]([O-])c1c(Cl)c(Cl)c(O)c(Cl)c1Cl,30.9%
13,Cc1ccc(C)c(NC(=O)CCC(=O)CC(=O)c2ccncc2)c1,1.25%
14,CC(C)CCCC(C)C1CCC2C3CC=C4CC(OC(=O)Nc5ccc(S(=O)(=O)c6ccc(F)cc6)cc5)CCC4(C)C3CCC12C (stereo not given),51.5%
15,COc1ccc(/C=C(/NC(=O)c2ccccc2)C(=O)Nc2ccccc2)cc1OC,50.5%
16,C=C(Br)CN(CC(=C)Br)C(C)=O,-45.4%
17,CCN(C(C)=O)c1ccc2c(c1)Cc1ccccc1-2,94.8% (active)
18,NN(c1ccccc1)c1cccc2ccccc12,-23.8%
19,C#CCN1CCN(C(=S)N/N=C(\C)c2ccccn2)CC1,99.4% (active)
20,CC(C)OC(=O)C1C=CCc2c(O)ccc(O)c21 (stereo not given),65.9%

row,SMILES,growth inhibition
1,CC(=O)C1C(=O)C=C(C)OC1=O (stereo not given),3.7%
2,CCOC(=O)c1[nH]n(-c2ccccc2)c(=O)c1/C=N/C(=S)N=Nc1c(O)[nH]c2ccccc12,28.1%
3,N#Cc1c(Cl)nnc(-c2ccccc2)c1-c1ccccc1,93.8% (active)
4,CC(=O)Oc1c(O)c2ccccc2c2ccccc12,97.5% (active)
5,Cc1cccnc1NC(=S)Nc1ccccc1Cl,85.8% (active)
6,CCOC(=O)/C(=C\c1cccc(OC)c1)C(C)=O,84.3% (active)
7,c1ccc(C(c2ccccc2)c2ccc3ccccc3n2)cc1,-15.3%
8,O=c1cc(CSc2ccc(Cl)cc2)occ1O,13.2%
9,COc1cc(NCCCCCNC2CCCCC2)c2ncccc2c1,19.9%
10,CC(=O)OCc1ccc([N+](=O)[O-])o1,98.2% (active)
11,O=C(O)Cc1cccc2cc3c(ccc4ccccc43)cc12,96.6% (active)
12,Cc1cccc(N2C(=O)c3ccccc3C2(c2ccccc2)N2CCCCC2)c1 (stereo not given),75.3% (active)
13,O=C(/C=C/c1ccccc1)CCN1CCOCC1,88.7% (active)
14,C=CCCCCCCCCC(=O)CCCCCCCCC=C,58.8%
15,Cc1ccc(O)c(C(C)c2ccccc2)c1 (stereo not given),98.8% (active)
16,COC(=O)c1nc(N)nc(C(=O)OC)c1C(=O)c1ccccc1,42.7%
17,Cc1ccc(S(=O)(=O)Oc2ccc(C(C)(C)C)cc2Cl)cc1,-7.7%
18,CCCCCCCCCCCCCCC[N+]1(CC)CCCCC1,90% (active)
19,CC12CCC(=O)C=C1C=CC1C2CCC2(C)C1CCC21CCC(=O)O1 (stereo not given),24.1%
20,CC(C)N(C(=O)C12C3C4C1C1C2C3C41I)C(C)C (stereo not given),42.7%
